Screening data as filed in PubChem.
ATXN2 expr inh: Primary qHTS for Inhibitors of ATXN expression | HEK-293 ATXN2-luciferase reporter, luminescence, 24 h | Potency, µM (top dose mostly 57 µM), for the others: at the highest dose activity change, negative = inhibition, usual class: inhibitors | hit rate 0.72% among 360,000 | AID 1745845, 2022; note: % is set by controls: 0 for no effect and ±100 for the full control effect; nearly all actives have a fitted effect of over 55% in size
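qHTS (up to 57 uM final) was run with 24 h compound exposure of reporter cells at 37 °C. Each well was multiplexed: SteadyGlo luminescence measured ATXN2-luciferase expression after a fluorogenic Gly-Phe-AFC viability readout (25 uM final).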
HepG2 viability: qHTS for Inhibitors of TGF-b: Cytotox Counterscreen. HepG2 CAGA-GFP viability, ATP luminescence, 18 h. Potency, µM (highest dose often 46.1 µM), without a hit: top-dose activity change, negative = cytotoxicity, actives largely listed as cytotoxic. hit rate 0.76% among 410,000
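HepG2 CAGA-GFP cells (1000/well, DMEM with 1% FBS) received compound, then TGF-beta at 500 pg/mL final, and were incubated 18 hours at 37 degrees C. Viability was read by CellTiter-Glo luminescence. Media-only wells were set as complete cell-killing and DMSO as no toxicity.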
S2 tox: Viability Counterscreen for Primary qHTS for Inhibitors of ATXN expression; S2 cells (HEK-293 line with an ATXN2-luciferase reporter) viability, CellTiter-Fluor protease fluorescence, 24 h; Potency, µM (highest dose often 56.7 µM), most hits filed as cytotoxic; hit rate 0.49% among 400,000; AID 651635, 2014; note: nearly all actives have a fitted effect of over 40% in size
TGFb inhibitor: qHTS for Inhibitors of TGF-b; HepG2 CAGA-GFP TGF-b/SMAD3 reporter, GFP fluorescence, 18 h; TGF-beta stimulated, 500 pg/mL final; Potency, µM (highest dose often 46.1 µM), for the others: at the top dose activity, negative = inhibition, most hits filed as inhibitors; hit rate 1.2% among 410,000; AID 588855, 2011; note: % is set by controls: 0 for no effect and ±100 for the full control effect; nearly all actives have a fitted effect of over 65% in size
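Per well, imaged GFP fluorescence of HEPG2 CAGA-GFP cells gives the signal; cells get compound, then TGF-beta (500 pg/mL final), 18 h at 37 degrees C; %Activity versus -TGF-beta and +DMSO controls.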
HT1080NT lethal: qHTS for induction of synthetic lethality in tumor cells producing 2HG: qHTS for the HT-1080-NT fibrosarcoma cell line; Potency, µM (top dose mostly 46.1 µM), for inactives: at the top dose activity, negative = less viability, most hits filed as cytotoxic; AID 686970, 2013; HT-1080-NT fibrosarcoma viability, CellTiter-Glo ATP luminescence, 48 h; hit rate 1.6% among 360,000;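 note: NT is the 2HG producing partner of a matched IDH1 knockdown line; 0% = DMSO-treated cells and -100% = media-only wells without cells; nearly all actives have a fitted effect of over 55% in size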
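Viability of the 2HG-overproducing fibrosarcoma line after 48 hours of compound exposure at 37 degrees C was determined by luminescence with CellTiter-Glo, and concentration-effect curves were then fitted and categorized.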
HT1080 IDH1KD tx: qHTS for induction of synthetic lethality in tumor cells producing 2HG: qHTS for the HT-1080-IDH1KD cell line | HT-1080 IDH1 knockdown viability, ATP luminescence, 48 h | Potency, µM (doses to about 46.1 µM), inactives show top-dose activity, negative = toxicity, actives largely listed as cytotoxic | hit rate 2% among 360,000 | AID 686971, 2013;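 note: 0% = DMSO wells and -100% = cell-free medium wells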
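HT-1080-IDH1KD cells (IDH1 knocked down), 750/well in RPMI with 5% FBS, treated with compound 48 h at 37 degrees C. Viability by CellTiter-Glo luminescence, normalised to DMSO and no-cell wells; concentration-response curves classed.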
* hit, by the source's call; i = inactive; u = inconclusive; x = not tested or not shown; [ ] = another dose, or the depositor's remark. Sampled rows, rich in hits. Any-hit rate of the full collection: about 3.8%. Calls come from the whole dose curve; as a rule, active = well fitted curve in the direction sought with a large enough effect; inconclusive = small, poorly fitted or top-dose-only effect, or another doubt; inactive = no such curve, though single readings can be large; an effect the other way counts as inactive or inconclusive. Potency is the fitted concentration of half-maximal effect.

SMILES	ATXN2 expr inh	HepG2 viability	S2 tox	TGFb inhibitor	HT1080NT lethal	HT1080 IDH1KD tx
N#Cc1ccc(/C=C2\C=Cc3ccccc32)cc1	x	-11%	x	7%	x	x
CCCn1c(=O)c2sccc2n2c(CCCC(=O)N3CCN(c4ccccc4OC)CC3)nnc12	x	-3%	x	-2%	x	x
COC(=O)c1ccc2c(=O)n(CCCCCC(=O)N3CCN(c4cccc(C)c4C)CC3)c(=O)[nH]c2c1	x	-2%	x	2.8µM*	x	x
Cc1cc(C)c(C#N)c(Sc2ccc(N)cc2)n1	0%	-13%	i	-1%	-4%	1%
NCCCC(N)CC(=O)NCC1NC(=O)C(CO)NC(=O)C(N)CNC(=O)C(C2CCN=C(N)N2)NC(=O)C(=CNC(N)=O)NC1=O (stereo not given)	12%[0.709 µM]	x	i[0.575 µM]	x	x	x
CCOC(=O)c1cnc(Nc2nc3ccccc3o2)nc1C	2.8µM*	-41%	i	0%	2.8µM*	3.5µM*
CCCCn1c(CN2CCN(c3cccc(Cl)c3)CC2)nc2c1c(=O)[nH]c(=O)n2C	u	-40%	u	u	5µM*	3.5µM*
S=C1SCN(CCc2ccccc2)CN1CCc1ccccc1	x	-12%	u	u	-6%	-17%
CCOc1ccc(C2c3c(-c4cc(C)ccc4O)n[nH]c3C(=O)N2Cc2cccnc2)cc1OCC (stereo not given)	8%	-18%	i	-17%	x	x
C#CC(=O)N(c1ccc(OC)cc1OC)C(C(=O)NC1CCCC1)c1cccs1 (stereo not given)	1.8µM*	-52%	x	u	0.92µM*	u
COc1cccc2cc(C(=O)N3CC(C)OC(C)C3)c(=O)oc12 (stereo not given)	-19%	-26%	i	u	-3%	8%
COc1cccc(C(=O)N(Cc2ccc(N(C)C)cc2)Cc2ccco2)c1	x	-23%	x	x	x	x
Cc1cc(-c2ccc(S(=O)(=O)Nc3ccc(Br)c(C)c3)s2)on1	x	-51%	x	13µM*	x	x
C[C@@H]1CC=C[C@H]2[C@H]1C(=O)N(Cc1ccccc1)[C@H]2c1ccc2ccccc2c1	-12%	-22%	i	u	-25%	u
COc1ccc(OCc2nc3ccccc3n2Cc2ccc(C(C)(C)C)cc2)cc1	56%	-26%	i	16µM*	x	x
O=C(CN1CCN(Cc2ccc(F)cc2)C1=O)NCc1ccccc1	10%	2%	i	-2%	x	x
Cc1ccc(NC(=O)Cn2c(O)c(N=NC(=O)c3ccncc3)c3ccccc32)cc1	-18%	-3%	u	-1%	14%	13%
CCOc1ccccc1NC(=O)c1ccc(C(=O)Nc2ccccc2OCC)cc1	10%	4%	i	32%	x	x
COC(=O)[C@]12CCCCC=C1N(CCC1=CCCCC1)C(=O)[C@H](CC(=O)NCc1cccc3ccccc13)C2	0%	x	x	x	u	16µM*
O=[N+]([O-])c1ccc2c(c1)C(N1CCN(CCO)CC1)Cc1ccc(F)cc1S2 (stereo not given)	-29%	-63%	u	u	16µM*	16µM*
O=C(NNc1ccccc1)c1sc2ccccc2c1Cl	x	x	x	x	-15%	u
CC(C)c1ccc(O)c(NC(=S)NC(=O)c2ccc3c(c2)OCO3)c1	36%	-84%	i	14µM*	u	15µM*
CCn1c(SC(C)C(=O)NCc2ccco2)nnc1-c1ccccc1 (stereo not given)	x	12%	x	13%	x	x
COc1ccc(C=C2C=C(C(C)(C)C)C(=O)C(C(C)(C)C)=C2)cc1OC	u	-49%	i	u	12µM*	18µM*
COc1cc(=O)n2c(c1C(=O)NCc1cccc(F)c1)CCN(Cc1cccnc1)CC2	x	x	i	x	x	x
SMILES	ATXN2 expr inh	HepG2 viability	S2 tox	TGFb inhibitor	HT1080NT lethal	HT1080 IDH1KD tx
COc1ccc(-c2cc(NC=O)c3ncc(-c4cccc(OC)c4)n3c2)cc1	u	3%	i	u	u	9.2µM*
CCOC(=O)c1ccc(NC(=S)N(CCCN2CCCCC2)Cc2ccco2)cc1	-1%	-26%	i	0.63µM*	u	u
CC(=O)c1cc2c(cc1NS(=O)(=O)c1ccc(C)cc1)OCCO2	-32%	-2%	i	5%	u	16µM*
CCOC(=O)C1(CCc2ccccc2)CCN(Cc2ccc(OC)cc2)CC1	-6%	-1%	i	-10%	-14%	-2%
Oc1ccc(C[C@H]2CN([C@@H](Cc3ccc(O)cc3)CN3CCC[C@@H]3CN3C(=S)NC[C@@H]3Cc3ccccc3)C(=S)N2CCc2ccccc2)cc1	u	-24%	u	u	u	u
COc1ccccc1N=Nc1nc(-c2ccccc2)c(-c2ccccc2)[nH]1	-9%	-43%	35µM*	u	-17%	u
NC(=S)NNc1ccnc2cc(Cl)ccc12	-15%	2%	i	-3%	5%	22%
C/C(=N\Nc1nc(-c2ccccc2O)nc2ccccc12)c1ccccc1	-11%	-11%	i	-12%	14%	2%
CCn1cc(CN2CCCC(CO)(Cc3ccc(F)cc3)C2)c2ccccc21 (stereo not given)	u	-45%	i	u	u	18µM*
